TSHR ag: activates the human thyroid stimulating hormone receptor | Potency, µM (top dose mostly 57.1 µM), hits mostly activators | 73,000 tested, 0.48% active | AID 926 | P16473 | HEK293-CNG-TSHR cells (CNG channel as cAMP sensor), membrane potential dye, cAMP; active = well fitted activation curve with a large enough effect in the main read-out, with a control signal flat, not every such curve was filed as active; inconclusive = small, poorly fitted or top-dose-only effect, or a change in a side signal; inactive = no such curve, though single readings can be large or run the other way; reference of the percent scale not stated here;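 also: the control signal comes from parental cells without the receptor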
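cAMP rise detected as CNG-channel membrane depolarization by fluorescent dye (emission 590 nm), 30 min after compound, following 60 min dye loading containing 100 uM RO 20-1724 at room temperature. Cells: TSHR/CNG HEK 293, with parental CNG HEK 293 as control.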
Bst PK mod: alters activity of Bacillus stearothermophilus pyruvate kinase; purified pyruvate kinase, luminescence ATP production; ribose 5-phosphate activator present at AC10; Potency, µM; 51,000 tested, 1.2% active; AID 361; in the data active = potency below about 11 µM; inconclusive = mostly about 12 µM to 25 µM;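 the screen sought inhibitors and activators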
FLuc inh: inhibitors of firefly luciferase. Potency, µM (titrated, usually from 57.1 µM), usual class: inhibitors. P08659. purified firefly luciferase, luminescence, 8 min. 72,000 tested, 2.2% active. AID 411; also: nearly all actives have a fitted effect of over 40% in size
Target sequence (P08659 whole entry, looked up): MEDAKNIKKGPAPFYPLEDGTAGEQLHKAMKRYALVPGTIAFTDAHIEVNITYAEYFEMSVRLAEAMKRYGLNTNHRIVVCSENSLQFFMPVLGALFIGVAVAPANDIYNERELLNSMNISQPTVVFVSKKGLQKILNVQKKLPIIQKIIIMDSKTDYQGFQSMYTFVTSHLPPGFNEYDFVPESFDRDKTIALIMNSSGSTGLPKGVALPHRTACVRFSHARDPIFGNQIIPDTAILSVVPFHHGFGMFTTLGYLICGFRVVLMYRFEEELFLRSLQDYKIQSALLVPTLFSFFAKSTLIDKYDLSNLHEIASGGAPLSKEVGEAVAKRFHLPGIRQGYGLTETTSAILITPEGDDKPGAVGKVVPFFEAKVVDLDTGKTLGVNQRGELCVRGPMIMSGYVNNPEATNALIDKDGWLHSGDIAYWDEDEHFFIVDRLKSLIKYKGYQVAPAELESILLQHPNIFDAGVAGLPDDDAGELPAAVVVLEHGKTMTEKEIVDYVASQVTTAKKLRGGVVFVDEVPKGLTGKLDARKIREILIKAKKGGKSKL
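Inhibition of light generation by firefly luciferase from ATP and luciferin was profiled with concentration-response curves per sample, ATP held at 10 uM within the enzyme's linear range. Plates were read by luminescence after an 8-minute ambient incubation.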
HEK293 cAMP cs: raises cAMP in parental HEK293 cells, TSHR agonist counter-screen. parental HEK293 CNG cAMP sensor, membrane potential fluorescence. Potency, µM (top dose mostly 57.1 µM), most hits filed as activators. 73,000 tested, 2.5% active; also: nearly all actives have a fitted effect of over 55% in size
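Counterscreen for endogenous-receptor signalling: CNG-channel HEK 293 cells report cAMP rise by membrane depolarization. After 60 min dye equilibration with 100 uM RO 20-1724, compounds incubated 30 min before bottom-read fluorescence at 590 nm.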
Each line names hits and unclear results; the compound was inactive in the other large screens. Only some compounds are listed: those with a hit (about 5.2% of all), similar ones and a draw of the others. Unless noted, calls follow the shape of the dose curve; as a rule, active = well fitted curve in the direction sought with a large enough effect; inconclusive = small, poorly fitted or top-dose-only effect, or another doubt; inactive = no such curve, though single readings can be large; an effect the other way counts as inactive or inconclusive.

CCCCOc1ccc(OCCCN2CCOCC2)cc1	none
Cc1nnc(SCc2nnc(-c3ccccc3Br)o2)n1-c1ccccc1	none
O=C(Cc1ccc2cccnc2c1)c1ccc(O)cc1O	Bst PK mod 6
O=C(Oc1ccc2ccccc2c1)c1ccco1	none (no result: Bst PK mod)
Cc1ccc(-c2nnc3sc(C4COc5ccccc5O4)nn23)cc1 (stereo unspecified)	TSHR ag inconclusive, HEK293 cAMP cs 25.1µM
CN1CCN(c2cc(-c3ccccc3Cl)ncn2)CC1	none (no result: Bst PK mod)
Cc1ccc(-n2ncc3c(=O)[nH]c(SCC(=O)N4CCN(c5ccccc5)CC4)nc32)cc1	TSHR ag inconclusive, HEK293 cAMP cs inconclusive
O=C(O)C1CCN(c2nc(-c3ccccc3)nc3c2oc2ccccc23)CC1	Bst PK mod 7.37
CCCC[C@@H]1C[C@H]1C(NC(=O)c1ccco1)c1ccc(Cl)cc1 (stereo partly specified)	TSHR ag inconclusive, HEK293 cAMP cs 15.8µM (no result: Bst PK mod, FLuc inh)
CCN(CCCNC(=O)CCc1nc(-c2ccc(OC)cc2)no1)c1cccc(C)c1	TSHR ag 13µM
COc1ccc2c3c(ccc2c1)N[C@H](C(=O)O)CC3	FLuc inh 3.16µM (no result: Bst PK mod)
CCOC(=O)C1CCN(c2nc(-c3ccccc3)nc3c2oc2ccccc23)CC1	none (no result: TSHR ag)
COc1ccc(-c2nc(CS(=O)(=O)CC(=O)NCCc3cc(OC)ccc3OC)c(C)o2)cc1	TSHR ag inconclusive, HEK293 cAMP cs 25.1µM
Cc1nnc(SCc2nnc(-c3ccc(Cl)cc3)o2)n1-c1ccccc1	Bst PK mod 7.5
CC1(C)CC(=O)C2=C(C1)NC(SCC(=O)Nc1ccccc1)=C(C#N)C21CCCCC1	none
OCCNc1nc(-c2cccnc2)nc2ccccc12	none (no result: Bst PK mod)
Oc1ccc([C@@H]2CNCc3sccc32)cc1O	TSHR ag inconclusive, HEK293 cAMP cs 32µM (no result: Bst PK mod)
C/C(NC(=O)c1ccccc1)=C1/C(=O)CC2C1C2(C)C (stereo unspecified)	TSHR ag inconclusive, HEK293 cAMP cs 4µM (no result: Bst PK mod)
Cc1ccc2c(c1)NC(=O)C(CC(=O)NCCCN1CCN(C3CCCCC3)CC1)O2 (stereo unspecified)	none (no result: Bst PK mod)
COc1ccc2cc3cc(C(=O)NCCN4CCc5ccccc5C4)oc3nc2c1	Bst PK mod 0.76
CCn1c(SCC(=O)N2CCOCC2)nnc1-c1cccs1	none
COc1ccc(Cn2c(-c3ccco3)nc3oc4cc(OC)ccc4c(=O)c3c2=O)cc1	TSHR ag 3.2µM
COC(=O)c1ccc(CSc2nc3c(c(=O)n2-c2ccccc2)SCC3)o1	none (no result: Bst PK mod)
CC(=O)NC1C(=O)N=C(SCC(=O)NC(C)c2ccccc2)NC1=O (stereo unspecified)	TSHR ag inconclusive, HEK293 cAMP cs 15.8µM
Cc1ccc(S(=O)(=O)n2ccnc2)cc1C	TSHR ag inconclusive, HEK293 cAMP cs 20µM (no result: Bst PK mod)
CCCCc1ccc(Nc2ncnc3nc[nH]c23)cc1	none (no result: Bst PK mod)
c1cncc(-c2nc(NCc3ccco3)c3ccccc3n2)c1	TSHR ag inconclusive, HEK293 cAMP cs 25.1µM
Cc1ccc(Cl)cc1NS(=O)(=O)c1c(C)[nH]c(=O)[nH]c1=O	none
CCCC[C@@H]1C[C@H]1C(NC(=O)c1ccco1)c1ccccc1C(F)(F)F (stereo partly specified)	TSHR ag inconclusive, HEK293 cAMP cs 31.6µM (no result: Bst PK mod, FLuc inh)
Cc1ccc(Nc2ncnc3nc[nH]c23)cc1Cl	TSHR ag inconclusive, HEK293 cAMP cs 25.1µM (no result: Bst PK mod)
O=C(NCC(=O)N(Cc1cccs1)C(C(=O)NC1CCCC1)c1ccco1)c1cccs1 (stereo unspecified)	TSHR ag inconclusive, HEK293 cAMP cs inconclusive
Nc1nc(N2CCCCC2)nc2ccccc12	Bst PK mod 8.46
CCOC(=O)Cn1nc(-c2ccc(Cl)cc2)cc1N	TSHR ag inconclusive, Bst PK mod 5.79, HEK293 cAMP cs inconclusive
Cn1c2ccccc2c2c(C(=O)N3CCN(c4ccccc4)CC3)cn(C3CCCC3)c(=O)c21	none
CCn1cc(C2=NOC(C(=O)O)C2)c(C)n1 (stereo unspecified)	none (no result: Bst PK mod, FLuc inh)
Cc1ccc(N(Cc2ccco2)C(=O)c2cccc(S(=O)(=O)N(C)C)c2)cc1	TSHR ag 20µM
CCCCCc1c(O)c2ccccc2[nH]c1=O	none
O=C(Nc1nc(-c2ccc(Cl)s2)cs1)c1cccs1	TSHR ag inconclusive, Bst PK mod inconclusive, HEK293 cAMP cs 25.1µM
Cc1cc(NC(=O)CCCC(=O)N(CC(=O)NC2CCCCC2)c2ccccc2)no1	TSHR ag inconclusive, HEK293 cAMP cs inconclusive (no result: Bst PK mod)
O=C(NC1CCCCC1)C(c1ccncc1)N(C(=O)Cn1nnc(-c2cccs2)n1)C1CCCC1 (stereo unspecified)	TSHR ag inconclusive, HEK293 cAMP cs inconclusive
COc1ccc2[nH]cc(CCNc3ncncc3-c3ccccc3Cl)c2c1	TSHR ag inconclusive, HEK293 cAMP cs inconclusive (no result: Bst PK mod)
COc1ccc(N2CCN(C(=O)CSc3nnc(CNc4ccccc4)o3)CC2)cc1	none
